# Screening data as filed in PubChem.
# Rows were chosen to be rich in hits. Some 19% of all compounds tested hit in one or more screens of this group.
# DT40 TDP1 CPT – qHTS for Inhibitors of human tyrosyl-DNA phosphodiesterase 1 (TDP1): qHTS in cells in presence of CPT; chicken DT40 Tdp1-/-;hTDP1 cells + 20 nM CPT, ATP luminescence, 48 h; Potency, µM (series often up to 46.2 µM), for inactives: top-dose activity change, negative = growth inhibition, hits mostly inhibitors; hit rate 12% among 420,000; AID 686979, 2013; further: potency means the concentration at half of the fitted maximal effect; nearly all actives have a fitted effect of over 55% in size
#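 Cell growth measured by CellTiter-Glo luminescence after a minimum 48 h, 37 C compound exposure with 20 nM CPT in Tdp1-knockout DT40 cells stably expressing hTDP1, seeded 400/well; qHTS titration format.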
# HT1080 IDH1KD tx – qHTS for induction of synthetic lethality in tumor cells producing 2HG: qHTS for the HT-1080-IDH1KD cell line; HT-1080 IDH1 knockdown viability, ATP luminescence, 48 h; Potency, µM (highest dose often 46.1 µM), inactives show top-dose activity, negative = toxicity, hits mostly cytotoxic; hit rate 2% among 360,000; AID 686971, 2013;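 further: potency means the concentration at half of the fitted maximal effect; 0% = DMSO wells and -100% = cell-free medium wells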
#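 CellTiter-Glo luminescence after 48 h compound exposure at 37 degrees C of IDH1-knockdown HT-1080 cells in 5% FBS RPMI. %Activity scaled between DMSO wells and cell-free media wells, with curves fitted and assigned curve classes.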
# TDP1 cell noCPT – qHTS for Inhibitors of human tyrosyl-DNA phosphodiesterase 1 (TDP1): qHTS in cells in absence of CPT. DT40 Tdp1-/- hTDP1 cells, no CPT, ATP luminescence, 48 h. hit rate 15% among 420,000. Potency, µM (top dose mostly 46.2 µM), without a hit: top-dose activity change, negative = growth inhibition, usual class: inhibitors; further: potency means the concentration at half of the fitted maximal effect; nearly all actives have a fitted effect of over 55% in size
#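 Chicken DT40 Tdp1-/- cells complemented with human TDP1, screened without camptothecin (DMSO vehicle only), 400 cells/well. Compounds pin-transferred, cells incubated at 37 °C for at least 48 hr. Growth read as ATP-dependent luminescence (CellTiter-Glo, 30 min at RT).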
# IL1B secr inh – qHTS for Inhibitors of Inflammasome Signaling: IL-1-beta AlphaLISA Primary Screen | THP-1 LPS/ATP IL-1B secretion, AlphaLISA, 16 h; hits give low values | activity change, % at 57.5 µM | hit rate 4.7% among 360,000 | AID 743279, 2014; in the data active means activity change below about -50%; inconclusive means mostly about -30% to -49%
#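 Secreted IL-1B measured by AlphaLISA bead assay after 16 h compound exposure of THP-1 cells; compounds (final up to 57.5 uM) added 1 h before LPS (250 ng/mL) and ATP (1.25 mM) stimulation; lower signal means less secretion.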
# HT1080-NT tox – qHTS for induction of synthetic lethality in tumor cells producing 2HG: qHTS for the HT-1080-NT fibrosarcoma cell line; HT-1080-NT fibrosarcoma viability, CellTiter-Glo ATP luminescence, 48 h; Potency, µM (series often up to 46.1 µM), without a hit: at the highest dose activity, negative = less viability, actives largely listed as cytotoxic; hit rate 1.6% among 360,000;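 further: NT is the 2HG producing partner of a matched IDH1 knockdown line; potency means the concentration at half of the fitted maximal effect; 0% = DMSO-treated cells and -100% = media-only wells without cells; nearly all actives have a fitted effect of over 55% in size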
#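 750 cells/well, RPMI + 5% FBS; 2 h settle, compound pin-transfer, 48 h at 37 degrees C. CellTiter-Glo 10 min RT, luminescence. Normalized to DMSO and media-only wells.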
# ELG1 DNA repair – qHTS screen for small molecules that inhibit ELG1-dependent DNA repair in human embryonic kidney (HEK293T) cells expressing luciferase-tagged ELG1. Potency, µM (series often up to 46.1 µM), for inactives: top-dose activity change, negative = inhibition, most hits filed as inhibitors. HEK293T ELG1-luciferase reporter, luminescence, 16 h; DNA damage induced by 5-fluorouridine. AID 504467, 2011. hit rate 2.3% among 330,000; further: potency means the concentration at half of the fitted maximal effect; nearly all actives have a fitted effect of over 55% in size
#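 HEK293T cells expressing luciferase-tagged ELG1 (2,000/well) received 5-Fluorouridine plus compound or DMSO for 16 hr at 37 °C. Luciferase was read by ONE-Glo luminescence after 30 min at room temperature.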
# Active calls of the source: *; u = inconclusive; x = no result given; [ ] = another dose, or the depositor's remark. Unless noted, the call rests on the fitted dose curve; in most records, active means well fitted curve in the direction sought with a large enough effect; inconclusive means small, poorly fitted or top-dose-only effect, or another doubt; inactive means no such curve, though single readings can be large; an effect the other way counts as inactive or inconclusive. Unless noted, on the % scale 0 is the no-effect control and ±100 the full control effect.
SMILES,DT40 TDP1 CPT,HT1080 IDH1KD tx,TDP1 cell noCPT,IL1B secr inh,HT1080-NT tox,ELG1 DNA repair
COc1ccc(-c2noc(=O)n2Cc2ccccc2F)cc1,-23%,1%,2%,-30,-1%,-1%
CCOc1ccccc1N(C)S(=O)(=O)c1ccc2c(c1)CC(C)N2C(=O)C1CC1 (stereo not drawn),23µM*,15µM*,16µM*,-4,u,-22%
COc1cc(C(=O)NC(=S)NNC(=O)c2ccc3c(c2)OCO3)cc(OC)c1OC,u,u,u,39,u,16µM*
CC(C)(C)NC(=S)Nc1ccc(Nc2ccccc2)cc1,15µM*,6.3µM*,16µM*,u,5.6µM*,18%
Cc1nn(C)c(C)c1Nc1ccc(N2C(=O)C3CC=CCC3C2=O)cc1[N+](=O)[O-] (stereo not drawn),u,-22%,u,47,0%,0%
Cc1cc(C)cc(OCc2ccc(C(=O)NN)o2)c1,1%,-4%,-6%,-7,4%,u
Cc1ccc(S(=O)(=O)c2cn(Cc3ccc(F)cc3)c3cc4c(cc3c2=O)OCO4)cc1,-15%,15%,-1%,-30,10%,-8%
CC(C(=O)Nc1ccc(F)c(F)c1F)N(C)CCOc1ccccc1 (stereo not drawn),10%,1%,-8%,-15,u,3%
CCn1c(=O)c(C(=O)NCc2ccc(F)cc2)c(O)c2ccccc21,9.2µM*,1%,u,102,-6%,10%
COc1cc(OC)cc(-c2c(-c3cccs3)c3cc(-c4cnc(N)nc4)ccc3n2C)c1,23µM*,u,u,-4,u,-29%
Cc1nc(COc2ccc(C(=O)Nc3ccccc3N3CCOCC3)cc2)cs1,u,-16%,15µM*,u,-11%,-13%
O=C(NCCc1csc(-c2ccccc2)n1)c1cccs1,23µM*,-2%,9.2µM*,u,3%,-3%
Cc1cc(Cn2ccnc2)c(C)c([N+](=O)[O-])c1Cn1ccnc1,-14%,-2%,u,14,6%,-5%
Cc1ccc(CNC(=O)C23CN(Cc4ccccc4)CC2C(c2cccc([N+](=O)[O-])c2)=NO3)cc1 (stereo not drawn),u,5%,21µM*,0,2%,-11%
CCOC(=O)c1ccc(NC(=O)c2c(NCc3ccc(OC)c(OC)c3OC)sc3c2CCC(C)C3)cc1 (stereo not drawn),u,x,26µM*,x,x,x
Cc1ccnc(Cc2ccccc2)n1,-1%,-1%,-11%,11,12%,u
COc1ccc(OC)c(NC(=O)c2cc(-c3cc(Cl)ccc3O)n[nH]2)c1,18µM*,u,12µM*,u,-27%,u
COc1ccc(C(=O)NCCNc2nc3c(C)cccc3cc2C#N)cc1,u,1%,21µM*,u,1%,x
NS(=O)(=O)c1ccc(NC(=O)CSc2nc3c(cnn3-c3ccccn3)c(=O)[nH]2)cc1,15%,11%,9%,18,4%,9%
Cc1cc(NC(=O)C(C)(C)C)cc(-c2nc3ncccc3o2)c1O,-24%,x,u,x,x,x
C=CCn1c(SCC(=O)Nc2c(C)n(C)n(-c3ccccc3)c2=O)nc2ccccc2c1=O,-14%,0%,-4%,-19,-3%[9.24 µM],-6%
Cc1c(Br)c([N+](=O)[O-])nn1CCCC(=O)Nc1sc2c(c1C#N)CCC2,15µM*,-7%,16µM*,-11,-15%,-25%
CCc1ccc(C(O)c2ncc(-c3ccccc3OC)[nH]2)cc1 (stereo not drawn),23µM*,-11%,18µM*,33,0%,x
NC(COCc1ccccc1)c1csc(Nc2ncccn2)n1 (stereo not drawn),-6%,-19%,u,-24,-28%,x
O=C1c2ccccc2-c2nnc(-c3ccccc3)cc21,3.7µM*,-8%,5.2µM*,31,-1%,u
SMILES,DT40 TDP1 CPT,HT1080 IDH1KD tx,TDP1 cell noCPT,IL1B secr inh,HT1080-NT tox,ELG1 DNA repair
COC(=O)/C=C1\SC(=NC(=O)c2cccc(Cl)c2)NC1=O,21µM*,20%,u,-10,26%,0%
COc1ccc(C(=O)N2CCc3cc(OC)c(OC)cc3C2COc2ccccc2OC)cc1 (stereo not drawn),16µM*,x,29µM*,x,x,x
Cc1cc(Br)cn2c(Cc3ccccc3)c(-c3cccc(Br)c3)nc12,u,-3%,u,7,1%,x
Cc1c(CCC(=O)O)c(=O)oc2cc(OCc3ccccc3F)ccc12,12%,-14%,10%,31,-15%,2%
Cc1ccccc1Nc1nc(N)nc(CSc2nc3ccccc3c(=O)n2CCCO)n1,u,-20%,18µM*,-3,u,u
COc1ccc(-n2nc(C(=O)NCC(=O)Nc3cccc(Cl)c3)c3ccccc3c2=O)cc1,u,4%,u,-3,17%,13µM*
S=C1NCCc2ccc(Cl)cc2C1c1ccccc1 (stereo not drawn),u,-24%,23µM*,6,-11%,0%
CC(C)C[C@H]1CN(CCCC[C@@H]2CNC(=O)C(=O)N2CCc2ccccc2)C(=O)C(=O)N1CCC1CCCCC1,u,-28%,u,0,u,x
Cc1nnc(NC(=O)CSCc2cc(=O)c3cc(Cl)ccc3[nH]2)s1,-17%,x,2%,x,x,x
